Measured values published in PubChem BioAssay (Tox21).
Unmarked numbers belong to inactive results. The call rests on the fitted dose curve; in most records, active means well fitted curve in the direction sought with a large enough effect in the repeat runs; inconclusive means weak or mixed curves; inactive means flat fitted curve, though single readings scatter.

Assay: qHTS assay to test for compound auto fluorescence at 535 nm (green) in HepG2 cell free culture (AID 720686)
Conditions: Cell-free medium, green autofluorescence 485/535 nm; series mostly up to 91.3 µM; fluorescence, % of fluorescein control: at the top concentration
On the % scale 0 is the no-effect control and ±100 the full control effect.

Row | SMILES | fluorescence, % of fluorescein control
1 | O=C1C(=O)c2ccccc2C(O)=C1C1CCC(c2ccc(Cl)cc2)CC1 (centres undefined) | 0.136% [at 18.6 µM]
2 | COc1ccccc1N1CCN(CC(O)COc2cccc3ccccc23)CC1 (centres undefined) | 0.0128% [at 46 µM]
3 | CN1CC(=O)N2[C@H](c3ccc4c(c3)OCO4)c3[nH]c4ccccc4c3C[C@@H]2C1=O | 0.005% [at 46 µM]
4 | O=C1c2ccccc2C(=O)C1c1nc2ccccc2c(Br)c1O | 0.141%
5 | N#CCCN(CCO)CCO | -0.145%
6 | CCOC(=O)C1=C(C)NC(C)=C(C(=O)OC)C1c1cccc(Cl)c1Cl (centres undefined) | 0.194% [at 46 µM]
7 | O=[N+]([O-])c1ccc(O/N=C/c2cc(Br)c(O)c(Br)c2)c([N+](=O)[O-])c1 | 0.0439%
8 | C/C=C/C=C/C=O | 0.0674%
9 | O=c1cc(-c2ccccc2)oc2ccc3ccccc3c12 | 0.0689%
10 | Nc1nc2ccc([N+](=O)[O-])cc2s1 | -0.105%
11 | CCC(C)COC(C)=O (centres undefined) | -0.16%
12 | CCOC(=O)OC(C)OC(=O)[C@@H]1N2C(=O)[C@@H](NC(=O)[C@H](N)c3ccccc3)[C@H]2SC1(C)C (some centres undefined) | 0.112% [at 18.6 µM]
13 | Brc1cc(Br)c(Oc2cc(Br)c(Br)cc2Br)cc1Br | -0.0152% [at 46 µM]
14 | C[C@@H]1CN(CCCn2c3ccccc3c3ccccc32)C[C@H](C)N1 | -0.0135% [at 46 µM]
15 | O=C1Cc2ccccc2N1c1c(Cl)cccc1Cl | 0.005%
16 | Cc1cc(O)ccc1O | 0.0051%
17 | CC1(C)[C@H](C(=O)O)N2C(=O)C[C@H]2S1(=O)=O | 0.0157% [at 46 µM]
18 | CCCCC(CC)COP(=O)(O)O (centres undefined) | 0.0082% [at 95.7 µM]
19 | c1ccc2sc(SN(C3CCCCC3)C3CCCCC3)nc2c1 | -0.0358% [at 95.7 µM]

Row | SMILES | fluorescence, % of fluorescein control
20 | CCCCCCCCOc1ccc(C(=O)O)cc1 | 0.0037%
21 | C[C@H]1c2cccc(O)c2C(O)=C2C(=O)[C@]3(O)C(O)=C(C(N)=O)C(=O)[C@@H](N(C)C)[C@@H]3[C@@H](O)[C@@H]21 | 0.0475% [at 46 µM]
22 | CCCC(C(=O)OCCN(CC)CC)(c1ccccc1)c1ccccc1 | 0.0444% [at 46 µM]
23 | O=C(CCCN1CC=C(n2c(=O)[nH]c3ccccc32)CC1)c1ccc(F)cc1 | 0.0436% [at 46 µM]
24 | C=CCc1ccccc1OCC(O)CNC(C)C (centres undefined) | 0.0432% [at 46 µM]
25 | CN(C)CCC=C1c2ccccc2C=Cc2ccccc21 | -0.0497% [at 46 µM]
26 | N#CCc1ccc(Cl)cc1Cl | -0.0648%
27 | O=C(/C=C/c1ccccc1)OCCc1ccccc1 | -0.0133%
28 | CC(C)(c1ccccc1)c1ccccc1 | 0.0513%
29 | CCOc1ccc(Cc2nccc3cc(OCC)c(OCC)cc23)cc1OCC | 0.0297% [at 18.6 µM]
30 | CCCCCCCCC(CCCCCC)C(=O)O (centres undefined) | -0.183%
31 | Oc1c(I)cc(I)c2cccnc12 | 0.0955% [at 46 µM]
32 | CC(=O)NC1(c2cccc(F)c2)CCN(CC[C@@]2(c3ccc(Cl)c(Cl)c3)CN(c3ccccc3)C(=O)CO2)CC1 | 0.0929%
33 | CN1C(=O)c2ccccc2C1=O | -0.29%
34 | CC(=O)Oc1ccc([N+](=O)[O-])cc1CCl | -0.0816%
35 | C=C(C)C(=O)OCCOCCOC(=O)C(=C)C | 0.0899%
36 | CC(=O)N/N=C/c1ccc([N+](=O)[O-])o1 | -0.047% [at 46 µM]
37 | CC1(C)O[C@@H]2C[C@H]3[C@@H]4C[C@H](F)C5=CC(=O)C=C[C@]5(C)[C@H]4[C@@H](O)C[C@]3(C)[C@]2(C(=O)CO)O1 | -0.129% [at 18.6 µM]

Assay: qHTS assay to test for compound auto fluorescence at 460 nm (blue) in HepG2 cells (AID 720687)
Conditions: autofluorescence 405/460 nm, 1 h; series mostly up to 91.3 µM; fluorescence, % of fluorescent control: at the top concentration
Outline: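 Blue-channel autofluorescence (Ex/Em 405/460 nm, triamterene-equivalent) was measured after 1 hr compound exposure at 37 C, 5% CO2. Cells were HepG2, plated overnight at 37 C in MEM plus 10% FBS.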

Row | SMILES | fluorescence, % of fluorescent control
38 | O=C1C(=O)c2ccccc2C(O)=C1C1CCC(c2ccc(Cl)cc2)CC1 (centres undefined) | 0.0025% [at 18.6 µM]
39 | COc1ccccc1N1CCN(CC(O)COc2cccc3ccccc23)CC1 (centres undefined) | 0.0426% [at 46 µM]
40 | CN1CC(=O)N2[C@H](c3ccc4c(c3)OCO4)c3[nH]c4ccccc4c3C[C@@H]2C1=O | 0.0352% [at 46 µM]
41 | O=C1c2ccccc2C(=O)C1c1nc2ccccc2c(Br)c1O | 0.277%
42 | N#CCCN(CCO)CCO | 1.38%
43 | O=[N+]([O-])c1ccc(O/N=C/c2cc(Br)c(O)c(Br)c2)c([N+](=O)[O-])c1 | -0.188%
44 | C/C=C/C=C/C=O | 0.343%
45 | O=c1cc(-c2ccccc2)oc2ccc3ccccc3c12 | 0.0972%
46 | Nc1nc2ccc([N+](=O)[O-])cc2s1 | -0.199%
47 | CCC(C)COC(C)=O (centres undefined) | 7.72%
48 | Brc1cc(Br)c(Oc2cc(Br)c(Br)cc2Br)cc1Br | -0.0414% [at 46 µM]
49 | C[C@@H]1CN(CCCn2c3ccccc3c3ccccc32)C[C@H](C)N1 | 0.0271% [at 46 µM]
50 | O=C1Cc2ccccc2N1c1c(Cl)cccc1Cl | -0.161%
51 | CC1(C)[C@H](C(=O)O)N2C(=O)C[C@H]2S1(=O)=O | -0.0548% [at 46 µM]
52 | Cc1cc(=O)c2c(O)c3c(O)cc(=O)c4c3c3c(cc(O)c1c23)C(C)(C)C=4O | 0.0583% [at 46 µM]
53 | CCCCC(CC)COP(=O)(O)O (centres undefined) | -0.244% [at 95.7 µM]

Row | SMILES | fluorescence, % of fluorescent control
54 | c1ccc2sc(SN(C3CCCCC3)C3CCCCC3)nc2c1 | -0.0287% [at 95.7 µM]
55 | CCCCCCCCOc1ccc(C(=O)O)cc1 | -0.0675%
56 | CCCC(C(=O)OCCN(CC)CC)(c1ccccc1)c1ccccc1 | 0.104% [at 46 µM]
57 | O=C(CCCN1CC=C(n2c(=O)[nH]c3ccccc32)CC1)c1ccc(F)cc1 | 0.12% [at 46 µM]
58 | C=CCc1ccccc1OCC(O)CNC(C)C (centres undefined) | -0.0265% [at 46 µM]
59 | CN(C)CCC=C1c2ccccc2C=Cc2ccccc21 | -0.0488% [at 46 µM]
60 | N#CCc1ccc(Cl)cc1Cl | 0.0417%
61 | CCOc1ccc(Cc2nccc3cc(OCC)c(OCC)cc23)cc1OCC | -0.0004% [at 18.6 µM]
62 | CCCCCCCCC(CCCCCC)C(=O)O (centres undefined) | 0.101%
63 | Oc1c(I)cc(I)c2cccnc12 | -0.135% [at 46 µM]
64 | CC(=O)NC1(c2cccc(F)c2)CCN(CC[C@@]2(c3ccc(Cl)c(Cl)c3)CN(c3ccccc3)C(=O)CO2)CC1 | 0.0304%
65 | CN1C(=O)c2ccccc2C1=O | -0.477%
66 | CC(=O)Oc1ccc([N+](=O)[O-])cc1CCl | -0.496%
67 | C=C(C)C(=O)OCCOCCOC(=O)C(=C)C | -0.036%
68 | CC(=O)N/N=C/c1ccc([N+](=O)[O-])o1 | 1.74% [at 46 µM]
69 | CC1(C)O[C@@H]2C[C@H]3[C@@H]4C[C@H](F)C5=CC(=O)C=C[C@]5(C)[C@H]4[C@@H](O)C[C@]3(C)[C@]2(C(=O)CO)O1 | -0.0461% [at 18.6 µM]
